Data as given in PubChem BioAssay (EPA / NIEHS).
Calls of active or inactive are those of the source. Rule for the calls: active = hit-call score of the fitted dose curve at least 0.9, where 1 is the maximum; inactive = score below 0.9.

Read-out: Interleukin-8 (IL8), CXCL8 (gene 3576)
Assay: BSK_BE3C_IL8: BioMAP Diversity Plus: BE3C Assay for Interleukin-8 (IL8) Biomarker Activity (AID 2284280)
Details: primary human bronchial epithelial cells
Method: BSK_BE3C is a cell-based, multiplexed-readout assay that uses bronchial epithelial cell, a human lung primary cell, with measurements taken at 24 hours after chemical dosing in a 96-well plate.BSK_BE3C_IL8 is an assay component measured in the BSK_BE3C assay. It measures IL-8 antibody related to regulation of gene expression using ELISA technology.Data from the assay component BSK_BE3C_IL8 was analyzed at the endpoint, BSK_BE3C_IL8, in the positive analysis fitting direction relative to DMSO as the negative control and baseline of activity. Using a type of binding reporter, gain or loss-of-signal activity can be used to understand protein changes. To generalize the intended target to other relatable targets, this assay endpoint is annotated to the 'cytokine' intended target family, where the subfamily is 'interleukins'.
The levels of cell surface (or secreted, indicated by the prefix "s") biomarker endpoints were measured by ELISA. Overt cytotoxicity to cells in confluent adherent cultures (all systems other than the BT system) was assessed by measuring total protein levels using sulforhodamine B (SRB) staining in parallel cultures at the time of biomarker measurements, indicated as SRB endpoints. For proliferation assays for adherent cell types, individual cell types are cultured at sub-confluence and relative cell numbers quantified by SRB staining at time points optimized for each system (48 h: 3C and CASM3C systems; 72 h: BT and HDF3CGF systems; 96 h: SAg system). SRB was performed by staining cells with 0.1% SRB after fixation with 10% TCA and reading wells at 560 nm.Viability and proliferation of PBMC (T cells) was quantified by Alamar Blue reduction for the SAg and BT systems. For PBMC viability (referred to as PBMC Cytotoxicity within the assay endpoint names), cells were plated (75,000/well in a 96-well plate) and then chemical samples added for 1 h before addition of activators, SEB and TSST-1 (20 ng/mL final concentration each). Cells were incubated for 90 h. Then, Alamar Blue (20 uL/well) (Invitrogen, Cat DAL1100) was added for 6 h, and the plates were read with a fluorescence microplate reader at 546/580 nm (excitation/emission). For PBMC proliferation, cells were plated and activated as above but incubated for only 16 h prior to addition of Alamar Blue. Plates were read after 6 h.

outcome, inactive:
OC1OC[C@@H](O)[C@H](O)[C@H]1O (some centres not stated)
NCCNCCN
C=CCOC(=O)CCC1CCCCC1
CC(=O)[C@H]1CC[C@H]2[C@@H]3CC=C4C[C@@H](O)CC[C@]4(C)[C@H]3CC[C@]12C
CC[Si](OC(C)=O)(OC(C)=O)OC(C)=O
CC(=O)OCCC(C)CC(C)(C)C (configuration not stated)
Nc1cc([N+](=O)[O-])ccc1O
C[C@H]1C[C@@H]2[C@H]([C@@H](O)C[C@@]3(C)[C@H]2CC[C@]3(O)C(=O)CO)[C@@]2(C)C=CC(=O)C=C12
OC[C@H]1O[C@H](O[C@]2(CCl)O[C@H](CCl)[C@@H](O)[C@@H]2O)[C@H](O)[C@@H](O)[C@H]1Cl
COc1cc(C=O)ccc1OC(=O)C(C)C
CCC(=O)OCc1ccccc1
Cc1cc(C2(c3cc(C)c(O)cc3C)OS(=O)(=O)c3ccccc32)c(C)cc1O
